Each structure is given as a SMILES string. A number with no mark means an inactive call. Calls of active or inactive are those of the source. Rule as the data show it: active = log2 fold change growth below about -1.8; inactive = the rest.

The test is described as follows: C. elegans growth inhibition, whole organism, log2 fold change (AID 1259336).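 Also: growth scored by imaging after five days at 20 °C.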 As to conditions: anthelmintic screen, stronger effect = lower value.
With `Cc1[nH]n2c(=O)c3c(nc2c1-c1ccc(Cl)cc1)CCCC3`, the log2 fold change growth is -0.182.

For the compound `Oc1c(I)cc(I)c2cccnc12`, the log2 fold change growth is 0.0616.

`Nc1ccc2ncnc(Nc3ccc(OCc4cccc(F)c4)c(Cl)c3)c2c1`: the log2 fold change growth was -0.0667.

For the compound `CC(C)(C)c1ccc(N[C@@H]2CCCC[C@H]2NC(=O)c2ccco2)cc1`, the log2 fold change growth is 0.519.

For `CCc1nc2ccc(C(=O)NCc3ccc4c(c3)OCO4)cn2c1N(C)Cc1cccs1`, the log2 fold change growth is -0.917.

Take `c1ccc(C[C@@H]2CN(c3nccc(Oc4ccc(-n5ccnc5)cc4)n3)CCN2)cc1`: the log2 fold change growth was 0.11.

For `CC1(O)CC(c2nc(-c3ccc4ccc(-c5ccccc5)nc4c3)c3c(N)nccn23)C1` (stereo not given), the log2 fold change growth is -0.23.

With `Cc1nc(-c2ccccn2)nc(N2CC[C@H](Cc3ccccc3)C2)c1Cl`, the log2 fold change growth was -1.52.

For `O=C(Nc1ccc2c(c1)B(O)OC2)c1ccccc1C(F)(F)F`, the log2 fold change growth was -8.94 (active).

In the case of `C[C@H](Oc1ccccc1)C(=O)Nc1nc(-c2ccccn2)cs1`, the log2 fold change growth was -0.519.

With `Cc1cc(Cl)c(S(=O)(=O)N2CCCC2)cc1OCC(=O)NC1CCCCC1`, the log2 fold change growth was -0.00734.

Take `CC(C)[C@H](NC(=O)Cc1cccc2ccccc12)C(=O)Nc1cccc(C#N)c1`: the log2 fold change growth was 0.334.

As to `COC(=O)c1ccc(F)cc1NS(=O)(=O)c1cccc(-c2cnn(Cc3ccccc3)c2)c1`, the log2 fold change growth was -0.413.

Consider `CCCn1nnc(NC(=O)COc2ccc(C3CCCCC3)cc2)n1`, for which the log2 fold change growth is 0.0714.

As for `O=C(Nc1cnc2ccccc2c1)c1cccc(-n2cnnn2)c1`, the log2 fold change growth was 0.489.

For the origin of these results see PubChem BioAssay AID1259336 (Sattelle Laboratory, UCL Respiratory, Division of Medicine, …, 2017).
